HT1080 IDH1KD tx: qHTS for induction of synthetic lethality in tumor cells producing 2HG: qHTS for the HT-1080-IDH1KD cell line. HT-1080 IDH1 knockdown viability, ATP luminescence, 48 h. Potency, µM (top dose mostly 46.1 µM), without a hit: at the top dose activity, negative = toxicity, most hits filed as cytotoxic. 2% of 360,000 active;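 note: potency is the fitted concentration of half-maximal effect; 0% = DMSO wells and -100% = cell-free medium wells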
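Viability of IDH1-knockdown HT-1080 fibrosarcoma cells was assessed by CellTiter-Glo after 48 h at 37 °C with titrated compound; concentration-effect curves were classified by fit quality and response size.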
IL-1B inflam inh: qHTS for Inhibitors of Inflammasome Signaling: IL-1-beta AlphaLISA Primary Screen; AID 743279, 2014; activity change, % at 57.5 µM; THP-1 LPS/ATP IL-1B secretion, AlphaLISA, 16 h; hits give low values; 4.7% of 360,000 active; in the data active = activity change below about -50%; inconclusive = mostly about -30% to -49%
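Secreted IL-1B measured by AlphaLISA bead assay after 16 h compound exposure of THP-1 cells; compounds (final up to 57.5 uM) added 1 h before LPS (250 ng/mL) and ATP (1.25 mM) stimulation; lower signal means less secretion.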
HT1080NT lethal: qHTS for induction of synthetic lethality in tumor cells producing 2HG: qHTS for the HT-1080-NT fibrosarcoma cell line | HT-1080-NT fibrosarcoma viability, CellTiter-Glo ATP luminescence, 48 h | 1.6% of 360,000 active | Potency, µM (doses to about 46.1 µM), inactives show at the highest dose activity, negative = less viability, actives largely listed as cytotoxic;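 note: NT is the 2HG producing partner of a matched IDH1 knockdown line; potency is the fitted concentration of half-maximal effect; 0% = DMSO-treated cells and -100% = media-only wells without cells; nearly all actives have a fitted effect of over 55% in size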
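Compounds were tested in concentration-response format on HT-1080-NT cells for 48 hours at 37 degrees C. Cell viability came from CellTiter-Glo luminescence; curves were classified by r2, response magnitude and activity.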
TDP1 cell CPT: qHTS for Inhibitors of human tyrosyl-DNA phosphodiesterase 1 (TDP1): qHTS in cells in presence of CPT. 12% of 420,000 active. Potency, µM (series often up to 46.2 µM), for the others: at the highest dose activity change, negative = growth inhibition, usual class: inhibitors. chicken DT40 Tdp1-/-;hTDP1 cells + 20 nM CPT, ATP luminescence, 48 h; note: potency is the fitted concentration of half-maximal effect; nearly all actives have a fitted effect of over 55% in size
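Cell growth measured by CellTiter-Glo luminescence after a minimum 48 h, 37 C compound exposure with 20 nM CPT in Tdp1-knockout DT40 cells stably expressing hTDP1, seeded 400/well; qHTS titration format.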
TDP1 cell noCPT: qHTS for Inhibitors of human tyrosyl-DNA phosphodiesterase 1 (TDP1): qHTS in cells in absence of CPT | DT40 Tdp1-/- hTDP1 cells, no CPT, ATP luminescence, 48 h | Potency, µM (top dose mostly 46.2 µM), without a hit: at the top dose activity change, negative = growth inhibition, most hits filed as inhibitors | 15% of 420,000 active | AID 686978, 2013; note: potency is the fitted concentration of half-maximal effect; nearly all actives have a fitted effect of over 55% in size
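DT40 Tdp1-/-;hTDP1 cells, no CPT (DMSO vehicle only), 400 cells/well; compounds pin-transferred; ≥48 hr, 37 °C; CellTiter-Glo 30 min RT dark, luminescence read.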
The depositor's hits bear a star; ? = inconclusive; . = no result shown; [ ] = remark or other dose. Only some compounds are listed: those with a hit (about 19% of all), similar ones and a draw of the others. Unless noted, calls come from the whole dose curve; as a rule, active = well fitted curve in the direction sought with a large enough effect; inconclusive = small, poorly fitted or top-dose-only effect, or another doubt; inactive = no such curve, though single readings can be large; an effect the other way counts as inactive or inconclusive. Unless noted, % is set by controls: 0 for no effect and ±100 for the full control effect.

SMILES | HT1080 IDH1KD tx | IL-1B inflam inh | HT1080NT lethal | TDP1 cell CPT | TDP1 cell noCPT
C/C(N[C@@H]1CSCC1O)=C1/C(=O)CC2[C@@H]1C2(C)C (stereo partly drawn) | . | . | . | -9%[9.04 µM] | 5%[9.04 µM]
COc1ccc(C(=O)Nc2nc(CC(=O)NCCc3cccc(OC)c3)cs2)cc1 | -9% | ? | -1% | ? | 15µM*
COc1ccccc1-c1ccc2ncnc(Nc3ccccc3)c2c1 | . | . | . | 21µM* | -94%
O=C(NC1CCCC1)c1cc(-c2cccc(Cl)c2)on1 | 2% | 4 | 1% | 10% | -27%
CC1(C)Nc2ccccc2N(CC(=O)N2CCCCC2)C1=O | 9% | -8 | 6% | 7% | -28%
Cc1ccccc1Nc1c(-c2cccnc2)nc2ccccn12 | -11% | ? | -9% | 21µM* | ?
O=C(NCc1ccccc1)c1cccc(NC(=O)C2CCC2)c1 | 1% | 7 | 5% | 0% | -13%
O=C(N1CCCCC1)N1CCN(C(c2ccccc2)c2ccccc2)CC1 | -13% | -14 | -24% | ? | ?
CCC(=O)NC(=S)Nc1ccc(NC(=O)COc2ccc(Cl)cc2Cl)cc1 | -6% | -10 | -11% | 16µM* | 8.2µM*
CC(=O)OCC(=O)C1(O)CCC2C3CCC4=CC(=O)C=CC4(C)C3(F)C(O)CC21C (stereo not drawn) | ? | ? | ? | -8% | -11%
Cc1nc2ccccn2c1C(=O)CSc1ccc(Cl)cc1Cl | 4% | 20 | -5% | ? | 18µM*
Cc1ncc(CO)c2c1Oc1nc(-c3ccccc3)nc(SCC(=O)Nc3cccc(C(F)(F)F)c3)c1C2 | . | . | . | 6.5µM* | 4.6µM*
COc1ccc([C@@H]2C[C@H]3[C@@H](CN2S(=O)(=O)c2ccccc2)C(=O)C[C@@H](c2cccc4ccccc24)N3S(=O)(=O)c2ccc(C)cc2)cc1 | 1% | 0 | 0% | 11% | 1%
O=C(COC(=O)c1cc(S(=O)(=O)N2CCCC2)ccc1O)Nc1ccc(SC(F)F)cc1 | 5% | -5 | 5% | -1% | -1%
CC(=O)N1c2ccc(S(=O)(=O)N3CCC(C(=O)NCCc4ccc(Cl)cc4)CC3)cc2CC1C (stereo not drawn) | -21% | -2 | ? | 16µM* | 10µM*
COc1cc(C(=O)Nc2cccc(OCc3cc(=O)n4c(C)csc4n3)c2)cc(OC)c1OC | . | . | . | 21µM* | 15µM*
COc1ccc(C2=NOC(COc3ccc4c(C)cc(=O)oc4c3)C2)c(OC)c1 (stereo not drawn) | 5.8µM* | 0 | ? | 4.1µM* | 5.2µM*
CCCCCCCCN1C(=O)[C@H](CC(=O)NCCC(C)C)C[C@@]2(C(=O)OC)CCCCC=C12 | -26% | -60* | ? | ? | 16µM*
CC(C)C(=O)Nc1nc2c(ncn2[C@H]2CC(O)[C@@H](CO)O2)c(=O)[nH]1 (stereo partly drawn) | . | . | . | 11µM* | 13µM*
Cc1nnc(SCc2nc3scc(-c4ccccc4)c3c(=O)[nH]2)s1 | -2% | 3 | -3% | -16% | -19%
CCn1c(=O)c2cc(C(=O)NCCCN3CCC(C)CC3)sc2c2ccccc21 | . | . | . | 23µM* | 18µM*
C/C(=N\Nc1nc(N2CCCCCC2)nc(N2CCCCCC2)n1)c1ccccc1 | -2% | -9 | 0% | ? | ?
O=C(O)c1ccc(Nc2nc(-c3ccccc3)nc3ccccc23)cc1 | -16% | 10 | -27% | 23µM* | 21µM*

Screening results deposited in PubChem by National Center for Advancing Translational Sciences (NCATS).
